# Data taken from PubChem BioAssay AID2625 (National Center for Advancing Translational Sciences (NCATS), 2010).
# Results filed as inconclusive are left out. Calls of active or inactive are those of the source. Calls follow the shape of the dose curve; as a rule, active = well fitted curve in the direction sought with a large enough effect; inconclusive = small, poorly fitted or top-dose-only effect, or effect the other way, or another doubt; inactive = no such curve, though single readings can be large or run the other way.
# Target: Pyruvate kinase PKLR (Homo sapiens) (UniProt P30613)
# Assay: Secondary LDH Assay for Activators of Human Liver Pyruvate Kinase: for Probe SAR
# Conditions: purified hPK-L, LDH-coupled NADH fluorescence kinetic; series mostly up to 58.2 µM
# Excerpt: NIH Chemical Genomics Center [NCGC]
# Matthew G. Vander Heiden, M.D., Ph.D. [Harvard Medical School, 77 Avenue Louis Pasteur, Boston, MA 02115]
# Human pyruvate kinase liver (hPK-L)enzyme was supplied as a highly purified (>95% pure) preparation from Harvard Medical School and a secondary assay was used to evaluate compounds. This assay couples the formation of pyruvate from hPK-R using lactate dehydrogenase (LDH) and NADH. The depletion of NADH is followed in a fluorescent-based kinetic assay that follows the formation of pyruvate to lactate, as catalyzed LDH. Pyruvate kinase substrates, PEP and ADP, were present in the assay at 0.1 mM and 4 mM respectively. In this kinetic assay initial rates were determined by following the fluorescence of NADH depletion.
# NCGC Assay Protocol Summary:
# Three uL of substrate mix (final concentration, 50 mM Tris-Cl pH 8.0, 200 mM KCl, 15 mM MgCl2, 0.1 mM PEP, 4.0 mM ADP, and 0.2 mM NADH) was dispensed into black-solid 1536 well plates. 23 nL of compounds were delivered by a pin tool and 1 uL of enzyme mix (final concentrations, 10 nM hPK-L and 1 uM of LDH) was added. Plates were immediately placed in ViewLux (Perkin Elmer) and NADH fluorescence was determined at 30 second exposure intervals for between 3 and 6 minutes. Data were normalized to the uninhibited and EC100 activation using known activators such as fructose-bis-phosphate.
# Chain of Pyruvate kinase PKLR (Homo sapiens) (P30613 whole entry, looked up): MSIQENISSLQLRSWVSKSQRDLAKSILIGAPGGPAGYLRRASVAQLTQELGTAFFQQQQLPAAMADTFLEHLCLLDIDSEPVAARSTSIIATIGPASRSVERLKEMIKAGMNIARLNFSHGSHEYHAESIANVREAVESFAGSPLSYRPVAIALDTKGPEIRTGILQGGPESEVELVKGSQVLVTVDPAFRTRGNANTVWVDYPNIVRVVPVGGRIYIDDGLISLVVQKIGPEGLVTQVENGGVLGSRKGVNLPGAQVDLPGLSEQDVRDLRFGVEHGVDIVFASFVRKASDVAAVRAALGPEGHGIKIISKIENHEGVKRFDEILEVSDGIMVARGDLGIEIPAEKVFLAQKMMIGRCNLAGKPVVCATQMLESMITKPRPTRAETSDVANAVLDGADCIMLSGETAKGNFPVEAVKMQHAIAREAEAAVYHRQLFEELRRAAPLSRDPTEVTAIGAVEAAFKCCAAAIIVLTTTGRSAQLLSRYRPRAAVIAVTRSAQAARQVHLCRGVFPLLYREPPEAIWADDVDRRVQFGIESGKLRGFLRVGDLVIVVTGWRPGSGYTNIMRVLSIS
row,Structure (SMILES),outcome
1,Cc1cc(C)n2c(Nc3ccccc3)c(-c3ccc(C)o3)nc2n1,inactive
2,Cc1ccc(NS(=O)(=O)c2cc3c(cc2/C=C/c2ccccc2)NC(=O)CO3)cc1C,inactive
3,CC(=O)Nc1ccc(S(=O)(=O)Nc2ccc(C)c(C)c2)cc1,inactive
4,COc1cc(N2C(=O)c3ccccc3C2=O)c2ncccc2c1,inactive
5,Cc1ccc(-c2nc3cnccn3c2Nc2ccc(C(C)C)cc2)o1,inactive
6,Cc1ccc(OC2=NS(=O)(=O)c3ccccc32)cc1,inactive
7,COc1cc(F)c(S(=O)(=O)N2CCCN(S(=O)(=O)c3cccc(N)c3)CC2)c(F)c1,inactive
8,N#Cc1ccc(NS(=O)(=O)c2ccc3c(c2)CCC(=O)N3)cc1,inactive
9,Cc1ccc(Cl)cc1NS(=O)(=O)c1cc2c(cc1F)NC(=O)CC2,inactive
10,CSc1cc2c(s1)c1cnn(Cc3cccc(O)c3)c(=O)c1n2C,inactive
11,O=C1c2ccccc2C(=O)N1Cc1ccccn1,inactive
12,O=S1(=O)N=C(Oc2ccc(Cl)cc2)c2ccccc21,inactive
13,Cc1ccc(NS(=O)(=O)c2ccc3c(c2)N(C)CCO3)cc1C,inactive
14,O=C1c2ccccc2C(=O)N1c1ccc(Cl)cc1,inactive
15,O=S1(=O)N=C(Oc2ccccc2)c2ccccc21,inactive
16,Cc1ccccc1Nc1c(-c2ccc(Cl)s2)nc2ccccn12,inactive
17,O=C1CCc2cc(S(=O)(=O)Nc3ccc(F)cc3)ccc2N1,inactive
18,COc1ccccc1NS(=O)(=O)c1ccc2c(c1)CCC(=O)N2,inactive
19,Cc1ccc(NS(=O)(=O)c2cc3c(cc2-c2ccco2)NC(=O)CO3)cc1C,inactive
20,CC(C)Nc1cccc(S(=O)(=O)N2CCCN(S(=O)(=O)c3ccc4c(c3)OCCO4)CC2)c1,inactive

row,Structure (SMILES),outcome
1,O=C1CCc2cc(S(=O)(=O)Nc3cccc(Oc4ccccc4)c3)ccc2N1,inactive
2,Cc1ccc(NS(=O)(=O)c2ccc3c(c2)CCCC(=O)N3)cc1C,inactive
3,Cc1ccc(NS(=O)(=O)c2cc3c(cc2-c2cn[nH]c2)NC(=O)CO3)cc1C,inactive
4,Cc1ccc(NC(=O)c2ccc3c(c2)CCC(=O)N3)cc1C,inactive
5,Cc1ccc2nc(-c3ccc(C)o3)c(NC3CCCC3)n2c1,inactive
6,COc1cccc(OC2=NS(=O)(=O)c3ccccc32)c1,inactive
7,O=C1CCc2cc(S(=O)(=O)Nc3ccccc3F)ccc2N1,inactive
8,Cc1ccc(NS(=O)(=O)c2ccc3c(c2)NC(=O)CO3)cc1C,inactive
9,Cc1cc(NS(=O)(=O)c2ccc3c(c2)CCC(=O)N3)ccc1Cl,inactive
10,Cc1ccccc1OC1=NS(=O)(=O)c2ccccc21,inactive
11,O=C1c2ccccc2C(=O)N1c1ccc(O)cc1,inactive
12,O=C1c2ccccc2C(=O)N1C1CCCCC1,inactive
13,COc1ccccc1OC1=NS(=O)(=O)c2ccccc21,inactive
14,Cc1ccc2nc(-c3cccs3)c(Nc3ccccc3)n2c1,inactive
15,O=S1(=O)N=C(Oc2cccc(Cl)c2)c2ccccc21,inactive
16,COc1cccc(Cn2ncc3c4sc(SC)cc4n(C)c3c2=O)c1,inactive
17,O=C1c2ccccc2C(=O)N1c1cccc2cnccc12,inactive
18,O=C1c2ccccc2C(=O)N1c1nccs1,inactive
19,O=S1(=O)N=C(Oc2ccccc2Cl)c2ccccc21,inactive
20,O=C1CCc2cc(S(=O)(=O)Nc3ccc4c(c3)CCC4)ccc2N1,inactive
